# Assay results: a collection of fitness landscapes (doi:10.1126/science.1257360)
# Over roughly 140,000 sequences, “enrichment ratio after two sorts for PhoP signalling” has its median near 0; the highest 2% begin near 11. Many of the other results were omitted from the sample, so the highest values are more common in it than they were.
# B1: PhoQ; a variant is named by its letters at X, in order, P23837 (parent)
# chain: MKKLLRLFFPLSLRVRFLLATAAVVLVLSLAYGMVALIGYSVSFDKTTFRLLRGESNLFYTLAKWENNKLHVELPENIDKQSPTMTLIYDENGQLLWAQRDVPWLMKMIQPDWLKSNGFHEIEADVNDTSLLLSGDHSIQQQLQEVREDDDDAEMTHSVAVNVYPATSRMPKLTIVVVDTIPVELKSSYMVWSWFIYVLSANLLLVIPLLWVAAWWSLRPIEALAKEVRELEEHNRELLNPATTRELTSLVRNLNRLLKSERERYDKYRTTLTDLTHSLKTPLXXLQXXLRSLRSEKMSVSDAEPVMLEQISRISQQIGYYLHRASMRGGTLLSRELHPVAPLLDNLTSALNKVYQRKGVNISLDISPEISFVGEQNDFVEVMGNVLDNACKYCLEFVEISARQTDEHLYIVVEDDGPGIPLSKREVIFDRGQRVDTLRPGQGVGLAVAREITEQYEGKIVAGESMLGGARMEVIFGRQHSAPKDE
# Variants of: B1
# Assay: enrichment ratio after two sorts for PhoP signalling (ratio (wild type AVST 3.29)); higher = more functional
# Details: with PhoP (E. coli)
row,Variant,enrichment ratio
1,LIVW,≤ 0.25
2,YDSM,≤ 0.25
3,ATHF,≤ 0.25
4,ATSF,11.9
5,AIMF,0.847
6,ATMF,16
7,CTSF,3.85
8,ATSM,16.9
9,GTSM,10.6
10,ITSF,≤ 0.25
11,PAWP,≤ 0.25
12,TTFE,≤ 0.25
13,AILY,1.94
14,DNLY,≤ 0.25
15,TKLY,16.4
16,HKLY,≤ 0.25
17,ANLY,12
18,KKLY,≤ 0.25
19,GNLY,3.04
20,AKLY,19.7
21,AYLY,≤ 0.25
22,LENP,≤ 0.25
23,YGNS,≤ 0.25
24,ELCS,≤ 0.25
25,SDHR,≤ 0.25
26,RTCY,≤ 0.25

row,Variant,enrichment ratio
1,FQWN,≤ 0.25
2,MCYS,12.8
3,MMYS,≤ 0.25
4,KCYS,≤ 0.25
5,MKYS,≤ 0.25
6,STYS,0.267
7,QRYS,≤ 0.25
8,QEYS,37
9,MLYS,≤ 0.25
10,MEYS,25.6
11,LVRD,≤ 0.25
12,RKTS,≤ 0.25
13,MAFY,5.02
14,LGMS,≤ 0.25
15,NGMI,0.49
16,GGMD,≤ 0.25
17,GGMI,12.3
18,VGMG,≤ 0.25
19,NIMI,≤ 0.25
20,RGMI,≤ 0.25
21,LGMA,≤ 0.25
22,VGMW,≤ 0.25
23,VGMI,20.4
24,TGMI,13.2
25,LGMI,12.6
26,DSTD,≤ 0.25

row,Variant,enrichment ratio
1,HLRM,≤ 0.25
2,IPWT,≤ 0.25
3,WPQK,≤ 0.25
4,TMAW,≤ 0.25
5,WDLT,≤ 0.25
6,GWGM,≤ 0.25
7,HMWI,≤ 0.25
8,PRFL,≤ 0.25
9,DFQL,≤ 0.25
10,AGMG,≤ 0.25
11,AGMS,3.53
12,AGMI,16.4
13,NSFT,≤ 0.25
14,YKQH,≤ 0.25
15,HDPL,≤ 0.25
16,TNSV,19.4
17,LNSV,≤ 0.25
18,MNIV,≤ 0.25
19,MNSV,16.9
20,MNSK,≤ 0.25
21,ANSV,7.03
22,QING,≤ 0.25
23,PDEL,≤ 0.25
24,TSHN,0.659
25,ENQD,≤ 0.25
26,HKTQ,≤ 0.25

row,Variant,enrichment ratio
1,LCTQ,≤ 0.25
2,TGTQ,17.7
3,KSTQ,≤ 0.25
4,NNTQ,≤ 0.25
5,MKTQ,≤ 0.25
6,TMLA,2.72
7,NGTQ,≤ 0.25
8,MMTQ,≤ 0.25
9,TKTQ,12.6
10,TSTQ,16
11,TMTQ,14.3
12,LGMC,≤ 0.25
13,NWTN,≤ 0.25
14,VCIS,0.315
15,QCCN,≤ 0.25
16,PNLQ,1.01
17,SPYC,≤ 0.25
18,YNMF,≤ 0.25
19,LKVT,≤ 0.25
20,SFHI,≤ 0.25
21,VLMY,≤ 0.25
22,EGRC,≤ 0.25
23,EQYD,≤ 0.25
24,STTQ,6.67
25,TILA,4.43
26,NMTQ,≤ 0.25

row,Variant,enrichment ratio
1,KYTQ,≤ 0.25
2,SQTQ,11.3
3,TITQ,12.5
4,SLTQ,6.15
5,SGTW,≤ 0.25
6,SGTQ,17.4
7,VCDC,≤ 0.25
8,KHCF,≤ 0.25
9,TKQF,≤ 0.25
10,VNQI,≤ 0.25
11,MAYV,15.4
12,MEYF,≤ 0.25
13,MAYK,≤ 0.25
14,MAYF,16.5
15,NAYE,≤ 0.25
16,MAYE,33.3
17,MEYE,≤ 0.25
18,NAYV,≤ 0.25
19,FDYV,≤ 0.25
20,MAYI,21.1
21,MAAY,≤ 0.25
22,FDYF,≤ 0.25
23,MGDQ,≤ 0.25
24,VFQR,≤ 0.25
25,GVSL,5.42
26,GQSH,≤ 0.25

row,Variant,enrichment ratio
1,YRWT,≤ 0.25
2,FKMN,≤ 0.25
3,IMAN,≤ 0.25
4,MAYN,16.6
5,MAHF,9.56
6,MAHI,24.7
7,KAYN,≤ 0.25
8,MAYM,9.25
9,MAHE,≤ 0.25
10,LMFI,≤ 0.25
11,VDKC,≤ 0.25
12,PFWD,3.08
13,SWFV,≤ 0.25
14,FCIG,≤ 0.25
15,ATMH,12.3
16,ATTH,8.31
17,ATCH,≤ 0.25
18,HKMH,≤ 0.25
19,AIMH,4.85
20,AKMH,12
21,QGLS,3.82
22,LDNH,≤ 0.25
23,QEIS,≤ 0.25
24,MEIV,6.05
25,TEIS,11.4
26,MEIS,13.8

row,Variant,enrichment ratio
1,NEIS,≤ 0.25
2,TEIV,≤ 0.25
3,FGMP,≤ 0.25
4,MYAF,≤ 0.25
5,NHMV,≤ 0.25
6,NHMI,≤ 0.25
7,THMV,8.19
8,NEMI,29
9,NEMD,≤ 0.25
10,NEMS,≤ 0.25
11,SHMI,5.85
12,NEMV,14.8
13,THMI,26.1
14,DIIV,≤ 0.25
15,DPWI,≤ 0.25
16,ARSS,0.56
17,QLGI,≤ 0.25
18,HQLC,≤ 0.25
19,HNDG,≤ 0.25
20,HGKL,≤ 0.25
21,AILC,7.86
22,MKLC,≤ 0.25
23,ATLC,13.2
24,FTLC,6.55
25,IILC,≤ 0.25
26,YYLC,≤ 0.25

row,Variant,enrichment ratio
1,YTLC,11.3
2,SALC,12
3,AYLC,0.263
4,HKLC,≤ 0.25
5,KQLC,≤ 0.25
6,TKLC,19.8
7,KVHY,≤ 0.25
8,RTKV,≤ 0.25
9,APDH,≤ 0.25
10,RGMG,≤ 0.25
11,KYLC,≤ 0.25
12,SPLC,≤ 0.25
13,SWLC,≤ 0.25
14,LWLC,≤ 0.25
15,STLC,13.2
16,ADLC,3.37
17,KDLC,≤ 0.25
18,TDLC,11.7
19,SCLC,12.4
20,SGLC,20.7
21,DFLC,≤ 0.25
22,SGNS,≤ 0.25
